Bioassay records from PubChem.
ELG1 genotox = induces genotoxicity in HEK293T cells with luciferase-tagged ELG1 | HEK293T ELG1-luciferase reporter, luminescence, 16 h | Potency, µM (top dose mostly 46 µM), for inactives: top-dose activity change, positive = activation, hits mostly activators | hit rate 1.3% among 330,000 | AID 504466; further: % of control where 0% means no effect; nearly all actives have a fitted effect of over 60% in size
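ELG1-luciferase HEK293T cells, 2,000/well; compound pinned in; 16 hr, 37 °C, 5% CO2; ONE-Glo, 30 min RT; luminescence on CCD imager.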
NPC1 promoter act = NPC1 promoter activation | Huh7 NPC1 promoter luciferase reporter, 24 h | hit rate 2.4% among 320,000 | AID 485313 | Potency, µM (top dose mostly 9.22 µM), for the others: at the top dose activation, hits mostly activators; further: % of control where 0% means no effect; nearly all actives have a fitted effect of over 60% in size
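Stably transfected Huh7 (NPC1 promoter→luciferase), 1500 cells/well in Opti-MEM + 10% FBS, 2 h settle, then compound 24 h at 37 °C. Luminescence after 10 min with Amplite reagent.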
Rab9 prom act = Rab9 promoter activation; hit rate 2.8% among 320,000; Huh7 Rab9 promoter-luciferase reporter, luminescence, 24 h; AID 485297; Potency, µM (titrated, usually from 9.22 µM), without a hit: top-dose activation, negative = inhibition, usual class: activators; further: % of control where 0% means no effect; nearly all actives have a fitted effect of over 60% in size
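Stable Rab9-luc Huh7, 1500 cells/well, 2 h settle; cmpd in DMSO, 24 h, 37 °C/5% CO2; luciferase reagent 10 min RT; luminescence.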
SMN2 splice enh = increases expression of the SMN2 splice variant; HEK293 SMN2-luciferase splicing reporter, luminescence, 30-36 h; Potency, µM (top dose mostly 46.1 µM), for the others: at the top dose activity change, positive = activation, usual class: activators; hit rate 2.8% among 210,000; AID 1458; further: % of control where 0% means no effect; nearly all actives have a fitted effect of over 55% in size
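HEK293 cells carry an SMN2 […]–luciferase reporter in which exon 7 inclusion puts luciferase in frame. Cells were plated 10-12 h before compound addition, then incubated 30-36 h at 37C. ONE-Glo luminescence was read; sodium butyrate at 4.5 mM final served as control.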
ELG1 repair inh = inhibitors of ELG1-dependent DNA repair in HEK293T cells. HEK293T ELG1-luciferase reporter, luminescence, 16 h; DNA damage induced by 5-fluorouridine. Potency, µM (titrated, usually from 46.1 µM), for the others: at the highest dose activity change, negative = inhibition, hits mostly inhibitors. hit rate 2.3% among 330,000. AID 504467; further: on the % scale 0 is the no-effect control and ±100 the full control effect; nearly all actives have a fitted effect of over 55% in size
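In this reporter screen, reduction of luminescence relative to DMSO vehicle indicated activity. Compounds and 5-fluorouridine were added together to 2,000 cells per well, incubated for 16 hr at 37 °C, then developed with ONE-Glo.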
FLuc counter = firefly luciferase modulation, counter-screen for miR-21 project; purified FLuc, Km substrates, luminescence inhibition; Potency, µM (titrated, usually from 57.5 µM), without a hit: at the highest dose activity change, negative = inhibition, usual class: inhibitors; hit rate 6.9% among 360,000;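 further: plate controls were vehicle for no effect and reference inhibitor for full effect; nearly all actives have a fitted effect of over 55% in size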
Target sequence (P08659 whole entry, looked up): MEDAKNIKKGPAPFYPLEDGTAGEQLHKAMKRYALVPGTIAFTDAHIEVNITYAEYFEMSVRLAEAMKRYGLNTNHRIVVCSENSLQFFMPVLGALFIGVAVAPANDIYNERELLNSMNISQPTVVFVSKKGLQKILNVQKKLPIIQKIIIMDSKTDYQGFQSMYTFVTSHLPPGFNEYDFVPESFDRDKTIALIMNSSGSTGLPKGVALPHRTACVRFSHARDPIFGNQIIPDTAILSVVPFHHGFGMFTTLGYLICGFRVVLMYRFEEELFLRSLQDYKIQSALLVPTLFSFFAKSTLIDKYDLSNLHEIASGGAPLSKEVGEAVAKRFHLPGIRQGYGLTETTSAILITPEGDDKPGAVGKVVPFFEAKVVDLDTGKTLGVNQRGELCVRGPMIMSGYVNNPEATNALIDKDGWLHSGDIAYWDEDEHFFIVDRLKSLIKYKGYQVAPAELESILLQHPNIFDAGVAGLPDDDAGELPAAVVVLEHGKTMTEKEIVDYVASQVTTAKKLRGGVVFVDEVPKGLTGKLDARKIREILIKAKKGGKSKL
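Purified P. pyralis luciferase, 10 nM final, with Km-level 10 uM D-luciferin and 10 uM ATP in 50 mM Tris acetate pH 7.5, 10 mM Mg acetate, 0.01% Tween-20, 0.05% BSA; 6-point qHTS titration about 60 µM downward; luminescence read.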
Active calls of the source: *; [ ] = another dose, or the depositor's remark. Hits are enriched below; roughly 9.3% of the tested compounds scored in any of these assays. The call rests on the fitted dose curve; in most records, active means well fitted curve in the direction sought with a large enough effect; inconclusive means small, poorly fitted or top-dose-only effect, or another doubt; inactive means no such curve, though single readings can be large; an effect the other way counts as inactive or inconclusive. Potency means the concentration at half of the fitted maximal effect.

CS(=O)(=O)N(CCc1ccccc1)CC(=O)N1CCN(Cc2ccc3c(c2)OCO3)CC1 was read as SMN2 splice enh -35% and FLuc counter 1%.
O=C(/C=C/Nc1ccc(F)c(Cl)c1)c1ccccc1 was read as ELG1 genotox 18µM*, NPC1 promoter act inconclusive, Rab9 prom act 3.5µM*, ELG1 repair inh inconclusive and FLuc counter 2.4µM*.
Clc1ccc(-c2csc(Nc3ccccc3)[n+]2Cc2ccco2)c(Cl)c1 was read as ELG1 genotox 10%, NPC1 promoter act inconclusive, Rab9 prom act 2.8µM*, SMN2 splice enh -47%, ELG1 repair inh inconclusive and FLuc counter 12µM*.
For N#Cc1c(NC(=O)COC(=O)c2ccc(O)cc2O)sc2c1CCC2 the results were ELG1 genotox 1%, NPC1 promoter act 0%, Rab9 prom act 4%, ELG1 repair inh 1% and FLuc counter 1%.
For Cc1ccc(-n2ncc(C(=O)NCCCN3CCN(c4cccc(Cl)c4)CC3)c2-n2cccc2)cc1 the results were FLuc counter -3%.
CCOc1ccc(NC(=O)CN(C)C(=O)c2cn(-c3ccccc3)nc2-c2cccs2)cc1OCC was read as ELG1 genotox -10%, NPC1 promoter act -3%, Rab9 prom act -1%, ELG1 repair inh 21µM* and FLuc counter inconclusive.
COc1cc(/C=N/NC(=O)c2cc3ccccc3cc2O)ccc1OCCN1CCCCC1 was read as ELG1 genotox 2%, NPC1 promoter act 2%, Rab9 prom act 0%, SMN2 splice enh 11%, ELG1 repair inh 6% and FLuc counter inconclusive.
CC1SCC(NC(=O)c2ccccc2Cl)CS1 (centres undefined) was read as ELG1 genotox inconclusive, NPC1 promoter act inconclusive, Rab9 prom act 4.5µM*, ELG1 repair inh inconclusive and FLuc counter 17µM*.
For COc1cc(C=O)ccc1OCc1cccc(Br)c1 the results were ELG1 genotox inconclusive, NPC1 promoter act -3%, Rab9 prom act -6%, SMN2 splice enh 14µM*, ELG1 repair inh inconclusive and FLuc counter 7.6µM*.
Screening Cc1ccc(C(=O)NC2CCCCC2)cc1 returned ELG1 genotox 30%, NPC1 promoter act 2.8µM*, Rab9 prom act 2.5µM*, SMN2 splice enh 14µM*, ELG1 repair inh inconclusive and FLuc counter 21µM*.
C/C(=N\OC(=O)c1c(-c2c(F)cccc2Cl)noc1C)c1nccs1 was read as ELG1 genotox -1%, NPC1 promoter act -9%, Rab9 prom act -3%, ELG1 repair inh -6% and FLuc counter 7%.
For Cc1nc(NC(=O)c2ccccc2)sc1-c1csc(Nc2cccc(F)c2)n1 the results were ELG1 genotox -16%, NPC1 promoter act -5%, Rab9 prom act 9%, SMN2 splice enh -14%, ELG1 repair inh inconclusive and FLuc counter 13µM*.
COC(=O)Nc1nc2ccc(Br)cc2s1 was read as ELG1 genotox inconclusive, NPC1 promoter act 28%, Rab9 prom act 1.4µM*, SMN2 splice enh 26%, ELG1 repair inh inconclusive and FLuc counter -10%.
`CCNC(=O)c1ccccc1-c1nc(-c2ccccc2OC)no1` gave ELG1 genotox -10%, NPC1 promoter act 2%, Rab9 prom act 1%, ELG1 repair inh 0% and FLuc counter inconclusive.
Nc1nnc(/C=C/c2ccccc2Cl)s1 was read as ELG1 genotox inconclusive, NPC1 promoter act inconclusive, Rab9 prom act 3.5µM*, ELG1 repair inh inconclusive and FLuc counter 6.7µM*.
Cc1ccc(-n2ncc3c(=O)n(CC(=O)Nc4cccc(Cl)c4)cnc32)cc1C was read as ELG1 genotox -2%, NPC1 promoter act 1%, Rab9 prom act 4%, SMN2 splice enh -4%, ELG1 repair inh -5% and FLuc counter 3%.
O=C(O)c1cccc(NC(=O)c2cn(-c3ccccc3)nc2-c2cc3ccccc3o2)c1 was read as ELG1 genotox 9%, NPC1 promoter act 3%, Rab9 prom act 9%, SMN2 splice enh 21%, ELG1 repair inh 29% and FLuc counter 4.3µM*.
Cc1nn(-c2ccccc2)c(C)c1/C=N/NC(=O)c1cc(-c2cccc3ccccc23)n[nH]1 was read as ELG1 genotox -8%, NPC1 promoter act -2%, Rab9 prom act -1%, SMN2 splice enh 4%, ELG1 repair inh 16µM* and FLuc counter 11µM*.
`CCCC(=O)O[C@]1(C(=O)CCl)[C@@H](C)C[C@H]2[C@@H]3CCC4=CC(=O)C=C[C@]4(C)[C@@]3(F)C(=O)C[C@@]21C` gave ELG1 genotox 13%, NPC1 promoter act -2%, Rab9 prom act -6%, SMN2 splice enh -63%, ELG1 repair inh 4% and FLuc counter 5%.
Screening O=C(O)c1cc(N=Nc2c(O)ccc3ccccc23)cc(C(=O)O)c1 returned ELG1 genotox 0%, NPC1 promoter act 0%, Rab9 prom act -3%, SMN2 splice enh -9%, ELG1 repair inh 7% and FLuc counter inconclusive.
O=C(CNC(=O)c1cn2ccccc2n1)Nc1ccc(F)c(F)c1 was read as ELG1 genotox 8.2µM*, NPC1 promoter act inconclusive, Rab9 prom act 2.2µM*, ELG1 repair inh inconclusive and FLuc counter 17µM*.
Screening COCn1c(=O)c2c(nc(SC3=NCCS3)n2Cc2ccccc2C)n(COC)c1=O returned ELG1 genotox -1%, NPC1 promoter act -3%, Rab9 prom act -2%, SMN2 splice enh -6%, ELG1 repair inh 18µM* and FLuc counter -4%.
CC(=Nc1cccc(C)c1)c1sc2ccccc2c1O was read as ELG1 genotox 9.2µM*, NPC1 promoter act 20%, Rab9 prom act inconclusive, SMN2 splice enh 13µM*, ELG1 repair inh inconclusive and FLuc counter 3µM*.
Screening COc1cc(/C=C2\SC(=S)N(c3cccnc3)C2=O)ccc1O returned ELG1 genotox 1%, NPC1 promoter act -3%, Rab9 prom act -2%, ELG1 repair inh 8% and FLuc counter -7%.
COc1ccc(CN(Cc2ccc(C(=O)O)cc2)C(=S)Nc2ccccc2Cl)cc1OC was read as ELG1 genotox 0%, NPC1 promoter act -2%, Rab9 prom act -1%, SMN2 splice enh -12%, ELG1 repair inh inconclusive and FLuc counter -11%.
CCc1ccc(-n2c(CCC(=O)O)ccc2-c2cccs2)cc1 was read as SMN2 splice enh 2% and FLuc counter 13µM*.
For CCN(CC)c1ccc(-c2nn3c(-c4ccccc4OC)nnc3s2)cc1 the results were ELG1 genotox -17%, NPC1 promoter act -18%, Rab9 prom act -20%, SMN2 splice enh -41%, ELG1 repair inh inconclusive and FLuc counter 19µM*.
For O=[N+]([O-])c1ccc(N2CCOCC2)cc1O the results were ELG1 genotox 0%, NPC1 promoter act -2%, Rab9 prom act 1%, ELG1 repair inh -11% and FLuc counter -2%.
